Screening data deposited in PubChem by National Center for Advancing Translational Sciences (NCATS).
HttQ103 aggreg: reduces HttQ103-GFP aggregates in PC12 cells | PC12 HttQ103-GFP aggregates, Acumen cytometry, 40 h | Potency, µM (doses to about 46.1 µM), inactives show at the highest dose activity change, negative = inhibition, actives largely listed as inhibitors | 220,000 compounds, 1.1% hits; also: potency is read from the fitted curve at half-maximal effect; % is scaled to controls: 0 for no effect and ±100 for the full control effect; nearly all actives have a fitted effect of over 60% in size
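Steps: seed 1500 PC12 HTTQ103-GFP cells/well; add tebufenozide, 100 nM final; add compound titration; add ATPLite reagent; quantify GFP aggregates by laser scanning cytometry.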
IMPase Li inh: IMPase inhibition in cells with lithium potentiation | CHO-M1 cells, IP1 TR-FRET (IP-One), carbachol + lithium | Potency, µM (doses to about 59.4 µM), for the others: at the top dose activity, negative = IMPase inhibition, usual class: inhibitors | 210,000 compounds, 0.35% hits;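 also: IP1 builds up when IMPase is blocked and the TR-FRET signal falls; potency is read from the fitted curve at half-maximal effect; plate controls were basal vehicle for no effect and high inhibitor control for full effect; nearly all actives have a fitted effect of over 50% in size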
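CHO cells stably expressing M1 receptor (2000/well) were cultured 16–30 h, then exposed to compounds with a small lithium addition for 30 min at 37C. IP1 was measured by TR-FRET competition; AC50 from Hill fits.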
IMPase inh: IMPase inhibition in cells | CHO-M1 cells, IP1 accumulation, HTRF TR-FRET ratio | inhibition (IP1 accumulation), % at 46.1 µM | P97697 | 120,000 tested, under 10 active; active = well fitted curve in the direction sought with a large enough effect in the signal ratio, not every such curve was filed as active; inconclusive = small, poorly fitted or top-dose-only effect, or a change in a side signal; inactive = no such curve, though single readings can be large or run the other way; the % refers to the signal ratio;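 also: cells stimulated with carbachol in lithium chloride buffer; plate controls were DMSO basal wells for no effect and reference inhibitor wells for full effect; higher means more IMPase inhibition seen as more IP1 and lower FRET ratio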
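The IP-One HTRF competitive assay in carbachol-stimulated CHO-M1 cells quantifies cellular IP1. Compounds spanned up to 46 uM final, and activity is expressed as AC50 from concentration-response fits of the ratio and donor data.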
HPGD inh: inhibitors of human 15-hydroxyprostaglandin dehydrogenase (HPGD) | P15428 | purified HPGD, NADH fluorescence kinetic, PGE2 substrate | Potency, µM, for the others: at the highest dose activity change, negative = inhibition, actives largely listed as inhibitors | 150,000 compounds, 4.3% hits; active = well fitted inhibition curve with a large enough effect, not every such curve was filed as active; inconclusive = small, poorly fitted or top-dose-only effect, or another doubt; inactive = no such curve, though single readings can be large or run the other way; also: potency is read from the fitted curve at half-maximal effect; % is scaled to controls: 0 for no effect and ±100 for the full control effect
Target sequence (P15428 whole entry, looked up): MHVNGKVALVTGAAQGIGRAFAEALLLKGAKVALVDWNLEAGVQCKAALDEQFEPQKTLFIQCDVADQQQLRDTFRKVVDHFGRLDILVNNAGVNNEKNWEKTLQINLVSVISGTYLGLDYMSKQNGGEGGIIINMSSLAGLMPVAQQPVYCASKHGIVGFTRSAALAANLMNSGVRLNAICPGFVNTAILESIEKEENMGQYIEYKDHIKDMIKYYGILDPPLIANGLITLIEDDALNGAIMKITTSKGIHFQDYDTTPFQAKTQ
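NADH formation kinetics: reaction with 30 uM PGE2 and 1 mM NAD+ (final), 20 nM enzyme, Tris-HCl pH 8 with Tween 20, after 15 min compound preincubation at room temperature. Fluorescence change, last versus first of five reads.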
ALDH1A1 block: blocks purified human ALDH1A1 activity; Potency, µM (series often up to 75.3 µM), for the others: at the top dose activity, negative = inhibition, actives largely listed as inhibitors; 220,000 compounds, 7.3% hits; Purified ALDH1A1, NADH fluorescence, propionaldehyde substrate; active = well fitted inhibition curve with a large enough effect, not every such curve was filed as active; inconclusive = small, poorly fitted or top-dose-only effect, or another doubt; inactive = no such curve, though single readings can be large or run the other way;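 also: potency is read from the fitted curve at half-maximal effect; plate controls were no enzyme wells and a reference inhibitor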
Target sequence (P00352 whole entry, looked up): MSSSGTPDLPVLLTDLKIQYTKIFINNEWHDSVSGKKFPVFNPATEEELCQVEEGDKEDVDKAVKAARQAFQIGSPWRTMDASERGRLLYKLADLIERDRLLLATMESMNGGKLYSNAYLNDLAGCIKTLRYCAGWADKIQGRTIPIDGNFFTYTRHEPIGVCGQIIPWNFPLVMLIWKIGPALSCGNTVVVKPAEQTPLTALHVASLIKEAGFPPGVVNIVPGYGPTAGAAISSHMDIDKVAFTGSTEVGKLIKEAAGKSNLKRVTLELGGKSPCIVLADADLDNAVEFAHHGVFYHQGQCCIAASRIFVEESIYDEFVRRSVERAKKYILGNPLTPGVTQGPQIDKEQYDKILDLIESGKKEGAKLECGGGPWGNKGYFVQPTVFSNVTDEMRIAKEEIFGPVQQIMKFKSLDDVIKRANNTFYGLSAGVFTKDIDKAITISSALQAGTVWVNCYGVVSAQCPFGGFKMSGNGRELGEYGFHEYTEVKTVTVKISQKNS
HTT ATP protect: Huntington cell model cytoprotection by ATP luminescence. PC12 HTT-Q103 induced, cytoprotection, ATP luminescence, 40 h. Potency, µM (highest dose often 56.4 µM), without a hit: cytoprotection (ATP increase), hits mostly activators. 230,000 compounds, 0.14% hits; also: potency is read from the fitted curve at half-maximal effect; % of control where 0% means no effect; nearly all actives have a fitted effect of over 45% in size
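Cells were plated at 1500 per well in phenol red-free DMEM with 5% equine and 5% calf serum. Tebufenozide (100 nM final) and compounds were added, then ATPlite reagent, and luminescence was read.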
* marks the source's active call; other numbers are inactive results; u = inconclusive; x = no result given; ! = not active in a repeat; [ ] = remark or other dose. The list is not random: actives were taken first. Their share in the collection is about 9.4%. Unless noted, calls follow the shape of the dose curve; as a rule, active = well fitted curve in the direction sought with a large enough effect; inconclusive = small, poorly fitted or top-dose-only effect, or another doubt; inactive = no such curve, though single readings can be large; an effect the other way counts as inactive or inconclusive.

SMILES | HttQ103 aggreg | IMPase Li inh | IMPase inh | HPGD inh | ALDH1A1 block | HTT ATP protect
CN(C)S(=O)(=O)c1ccc(NC(=O)C2CCCN(C(=O)c3ccc(Cl)cc3)C2)cc1 (centres undefined) | 20.7% | 1.2% | x | -17.5% | 12.6µM* | -11.4%[10 µM]
COC(=O)CC1=NN(c2ccccc2)C(=O)/C1=C\c1ccc(OC)cc1 | 6.8% | 4.1% | x | 14.1µM* | u | -24.2%[10 µM]
OCCC1CN(Cc2ccc(Oc3ncccn3)cc2)CCN1C1CCCC1 (centres undefined) | 11.0%[9.22 µM] | 16.1% | x | x | 6.9% | 25.9%[10 µM]
CC(=O)OC[C@@H]1O[C@H](C/C=N\O[C@@H](C)c2cc(-c3c(C)cc(C)cc3C)no2)C=C[C@@H]1OC(C)=O | x | x | x | x | -3.6%[13.5 µM] | 9.0%[10 µM]
CCn1c(-c2ccc(-c3ccccc3)cc2)c[nH]c1=S | -16.9% | 29.7%[38.3 µM] | -5.8 | u | u | -28.5%
CCOC(=O)CC(NC(=O)c1cc2cc(Cl)cc(Cl)c2oc1=O)c1cccc([N+](=O)[O-])c1 (centres undefined) | 19.7% | 5.0% | -2.8 | -12.8% | -2.8% | 27.3%[10 µM]
Cc1nnc(SCC(=O)c2ccc(Cl)cc2)s1 | 19.2% | 22.2% | x | x | u | -41.4%
COc1cccc(CC(NC(C)=O)C(=O)NC2CCN(S(=O)(=O)c3cccc4ccccc34)CC2)c1 (centres undefined) | 9.8%[9.22 µM] | 2.1%[38.3 µM] | 9.4 | -0.5% | -3.2% | -8.6%
CCOc1ccccc1NC(=O)CN(CCc1ccccc1)S(=O)(=O)c1ccc(C)cc1 | x | x | -3.8 | x | x | x
CCCCn1c(SCC(=O)c2ccccc2)nc2ccsc2c1=O | -17.6% | 13.1% | x | -1.2% | 7.08µM* | 11.0%[10 µM]
COc1cc(/C=N/NC(=O)c2ccc(CSc3nc4ccccc4[nH]3)cc2)ccc1O | 21.3% | 7.5% | x | x | u | x
Cc1ccc(N[C@H](c2ccccc2)c2ccc3cccnc3c2O)cc1 | x | -10.4% | x | -6.9% | u | -6.5%[10 µM]
CCOC(=O)COc1ccccc1/C=C\[N+](=O)[O-] | -11.4% | 20.9% | 15.5 | 15.8µM* | 4.47µM* | -32.0%[10 µM]
NS(=O)(=O)c1cccc(NC(=O)COC(=O)COc2ccc3ccccc3c2)c1 | 37.9% | -7.3% | x | x | -3.7% | 6.2%
Cc1ccc2ccc(C(Nc3ccccn3)c3ccccc3)c(O)c2n1 (centres undefined) | u | 9.1%[38.3 µM] | 7.4 | -13.0% | -13.8% | -34.5%
COc1ccc(CN(C)CC(=O)Nc2sc3c(c2C#N)CCC3)cc1OC | -26.3% | 27.1% | x | x | 14.1µM* | 3.3%[10 µM]
CC(C)n1cc(CN2CCN(CCc3ccccc3)C(CCO)C2)cn1 (centres undefined) | 8.0%[9.22 µM] | 9.4% | x | x | -5.4% | 18.2%[10 µM]
CCOC(=O)Nc1nnc(-c2ccccc2OC)s1 | 4.9% | 8.8% | 1.4 | u | -5.1% | 6.1%[10 µM]
CCn1c(=O)c2c(nc3n2CCCN3CCc2ccccc2)n(C)c1=O | 3.8% | -4.6%[38.3 µM] | 3.6 | -15.2% | 7.3% | -23.8%[0.074 µM]
COc1cc(/C=C/[N+](=O)[O-])ccc1OCc1cccc(C(=O)O)c1 | 14.9%[9.22 µM] | 25.5% | x | x | 28.2µM* | -135.3%
Cc1ccc(S(=O)(=O)N2CCN(Cc3cc(Br)ccc3O)CC2)cc1 | x | x | 3.7 | x | x | x
COC(=O)C1=C(C)NC(=O)/C1=C\c1cc(C)n(-c2ccccc2F)c1C | u | 8.2% | x | x | 15.8µM* | -10.7%[10 µM]
N#C/C(=C/c1ccc(N2CCOCC2)o1)C(=O)NC1CCCCC1 | 4.7%[9.22 µM] | 19.6% | x | x | 6.31µM* | -5.5%[10 µM]
CCc1cc(=O)oc2cc(C)c(CN3CCCC(C)C3)c(O)c12 (centres undefined) | 2.4% | 11.9%[38.3 µM] | -6.3 | -8.1% | u | 3.8%
CC(C)(C)NCCOCCOc1ccccc1-c1ccccc1 | -4.7% | 20.7% | 0.7 | 3.5% | 25.1µM* | -0.1%[10 µM]
SMILES | HttQ103 aggreg | IMPase Li inh | IMPase inh | HPGD inh | ALDH1A1 block | HTT ATP protect
CC(NNC(=O)c1ccccc1)c1ccccc1 (centres undefined) | 42.1% | x | x | x | x | -5.9%
CCN1C(=O)/C(=C/c2c(C)nn(C)c2C)SC1=S | 6.6% | -5.0% | 16.4 | -26.8% | 1.41µM* | -11.7%[10 µM]
CCOc1ccc(NC(=O)CN2CCN(CC(=O)Nc3ccc4c(c3)OCCO4)CC2)cc1 | 19.4% | 10.3%[38.3 µM] | 18.2 | -15.1% | 8.91µM* | -1.4%
CCC(C)c1ccc(NC(=S)Nc2ccc(OC)cc2C)cc1 (centres undefined) | -5.8% | -2.8% | -6.3 | 25.1µM* | -0.3% | 25.0%[10 µM]
Cn1c(=O)n(C)c2cc(N3CCOCC3)c(NC(=O)c3ccc(Cl)cc3)cc21 | x | x | -5.3 | x | x | x
COc1ccc(CCCC(=O)NC2CCCCC2C)c(C)c1 (centres undefined) | -13.6% | -6.2%[38.3 µM] | 9.1 | 3.55µM* | 15.8µM* | 7.2%
O=C(CCl)Nc1ccc(N=Nc2ccccc2)cc1 | u | 0.1% | x | -22.6% | 0.398µM* | x
S=C1NC=NC2N=CNC12 (centres undefined) | -20.6% | 11.9% | x | u | 2.24µM* | -76.4%
O=C(O)[C@@H]1[C@@H](C(=O)O)[C@@]23CCCC2=C2CC[C@@]3(C(=O)O)[C@@]3(C(=O)O)C[C@@]213 | x | 6.8% | x | -7.8% | 3.2%[13.5 µM] | x
Cc1ccc(S(=O)(=O)NNC(=O)c2sccc2-n2cccc2)cc1 | 5.4% | 6.2%[38.3 µM] | 0.0 | -6.7% | 10µM* | 11.0%
COc1ccc2nc(Sc3c([N+](=O)[O-])nc(C)n3Cc3ccccc3)[nH]c2c1 | x | -0.4%[38.3 µM] | -2.1 | 1.6% | -6.4% | 12.6µM*
O=C(CCN1CCCCC1)c1ccccc1 | 25.6% | 31.9%[38.3 µM] | -3.9 | -21.4% | 1.12µM* | 3.3%
CCOc1ccccc1NC(=O)C(OC(=O)c1ccc(CC)cc1)c1ccccc1 (centres undefined) | 8.6% | 10.2% | x | -3.8% | u | 4.2%[10 µM]
CC(=O)Nc1cccc(NC(=O)CSc2nnnn2C)c1 | -4.1% | -0.9%[38.3 µM] | 4.1 | 1.3% | 5.5% | 10.4%
Cc1ccc(S(=O)(=O)NCc2ccc(C(=O)N3CCCC3)cc2)cc1 | -2.3% | -2.5% | x | 20µM* | u | x
COc1ccc(CN(CCC(c2ccccc2)C2CCOC(C)(C)C2)C(C)=O)cc1 (centres undefined) | 12.6µM* | 18.3% | x | -5.4% | u | -14.4%[10 µM]
CC(C#N)Sc1nc2ccccc2c(=O)n1-c1ccccc1 (centres undefined) | -4.0% | 8.3%[38.3 µM] | -1.3 | -5.4% | 4.47µM* | -26.7%
Cc1ccc(CNC(=O)CSc2ccc(-c3ccco3)nn2)cc1 | -17.8% | -0.3% | -10.4 | -24.4% | 14.1µM* | 4.6%[10 µM]
N#Cc1ccccc1Cn1cc(/C=C/[N+](=O)[O-])c2ccccc21 | u | 22.5% | x | 39.8µM* | 3.55µM* | x
